Assay results from the supplement of paper PMC13380429.

Test system: Vero E6 infected with SARS-CoV-2
Test: inhibition of SARS-CoV-2 cytopathic effect; higher = more antiviral protection, active = above 15
Conditions: 48 h

Measured: inhibition of SARS-CoV-2 cytopathic effect

COC(=O)[C@H](CC(C)C)NC(=O)[C@@H](N)CC(C)C [leucylleucine-methyl-ester]
inactive: 1 nM -2.04% | 8.33 nM 0.78% | 100 nM -1.7% | 833.33 nM -0.61% | 10000 nM -0.55%

NC(=O)NC1NC(=O)NC1=O (stereo not given) [allantoin]
inactive: 1 nM -0.84% | 8.33 nM -1.51% | 100 nM -2.49% | 833.33 nM -1.11% | 10000 nM 1.18%

COC(=O)C(Cc1ccc(OCCn2c(=O)sc3cc(C(=O)c4ccccc4)ccc32)cc1)C(=O)OC
inactive: 1 nM -0.38% | 8.33 nM 2.25% | 100 nM -1.78% | 833.33 nM -1.22% | 10000 nM 0.02%

CO[C@H]1CC[C@H](N2C(=O)CNc3ncc(-c4ccc(C(C)(C)O)nc4)nc32)CC1
inactive: 1 nM 0.96% | 8.33 nM -0.05% | 100 nM 0.58% | 833.33 nM -3.48% | 10000 nM -14.6%

OB1OCc2cc(F)ccc21 [tavaborole]
inactive: 1 nM -0.98% | 8.33 nM 1.46% | 100 nM -1.21% | 833.33 nM 2.11% | 10000 nM -2.53%

O=P(O)(O)C(O)(Cn1ccnc1)P(=O)(O)O [zoledronic-acid]
inactive: 1 nM -0.24% | 8.33 nM 2.18% | 100 nM 1.88% | 833.33 nM 0.51% | 10000 nM -0.12%

O=C(Cc1ccccc1)Nc1nc2ccc(Cl)cc2c2nc(-c3ccco3)nn12
inactive: 1 nM 3.65% | 8.33 nM 4.32% | 100 nM 3.84% | 833.33 nM 2.42% | 10000 nM 4.22%
